Rows were chosen to be rich in hits. Some 8.3% of all compounds tested hit in one or more screens of this group.
BCR signal inh: qHTS Assay to Find Inhibitors of Chronic Active B-Cell Receptor Signaling; ABC-DLBCL IkBa-CBG/CBR reporter, luminescence ratio, 4 h; Potency, µM (titrated, usually from 46.1 µM), for inactives: at the highest dose activity change, negative = inhibition, hits mostly inhibitors; actives 0.05% (n = 340,000); AID 493014, 2011; active = well fitted inhibition curve with a large enough effect in the signal ratio, with a control signal flat, not every such curve was filed as active; inconclusive = small, poorly fitted or top-dose-only effect, or effect the other way, or a change in a side signal; the % refers to the signal ratio;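 also: potency is read from the fitted curve at half-maximal effect; plate controls were basal doxycycline-induced cells for no effect and cells given 10 µM MG132 for full effect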
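TMD8 ABC-DLBCL cells carrying doxycycline-inducible green luciferase fused to IkappaBalpha plus unfused red luciferase were exposed to compounds (up to 46 uM) for 4 hrs at 37C. Activity came from the overlap-corrected green/red luminescence ratio.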
MCF10A rerep: A quantitative high throughput screen for small molecules that induce DNA re-replication in MCF 10a normal breast cells | MCF 10A DNA re-replication, Hoechst nuclear intensity, 48 h | Potency, µM (top dose mostly 46.1 µM), for the others: top-dose activity, positive = re-replication, hits mostly activators | actives 2.9% (n = 350,000); also: potency is read from the fitted curve at half-maximal effect; % of control where 0% means no effect; nearly all actives have a fitted effect of over 50% in size
SW480 rerep: A quantitative high throughput screen for small molecules that induce DNA re-replication in SW480 colon adenocarcinoma cells; SW480 DNA re-replication, Hoechst DNA content imaging, 48 h; Potency, µM (doses to about 46.1 µM), inactives show at the highest dose re-replication activation, usual class: activators; actives 1.8% (n = 340,000); also: potency is read from the fitted curve at half-maximal effect; % of control where 0% means no effect; nearly all actives have a fitted effect of over 55% in size
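Cells (250 per well) received 23 nL compound or DMSO by pin tool and were kept 48 hr at 37 C, 5% CO2. Nuclei were then stained with Hoechst for 40 min and scanned for DNA content.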
RORg inh: qHTS for inhibitors of ROR gamma transcriptional activity; Nuclear receptor ROR-gamma (Mus musculus), P51450; Drosophila S2 Gal4-RORgamma UAS-luciferase reporter, 20 h; Potency, µM (doses to about 53.6 µM), for the others: at the highest dose activity change, negative = inhibition, usual class: inhibitors; actives 5.4% (n = 310,000); AID 2551, 2010; also: potency is read from the fitted curve at half-maximal effect; % is scaled to controls: 0 for no effect and ±100 for the full control effect; nearly all actives have a fitted effect of over 60% in size
Target sequence (P51450 whole entry, looked up, the tested form may be a part): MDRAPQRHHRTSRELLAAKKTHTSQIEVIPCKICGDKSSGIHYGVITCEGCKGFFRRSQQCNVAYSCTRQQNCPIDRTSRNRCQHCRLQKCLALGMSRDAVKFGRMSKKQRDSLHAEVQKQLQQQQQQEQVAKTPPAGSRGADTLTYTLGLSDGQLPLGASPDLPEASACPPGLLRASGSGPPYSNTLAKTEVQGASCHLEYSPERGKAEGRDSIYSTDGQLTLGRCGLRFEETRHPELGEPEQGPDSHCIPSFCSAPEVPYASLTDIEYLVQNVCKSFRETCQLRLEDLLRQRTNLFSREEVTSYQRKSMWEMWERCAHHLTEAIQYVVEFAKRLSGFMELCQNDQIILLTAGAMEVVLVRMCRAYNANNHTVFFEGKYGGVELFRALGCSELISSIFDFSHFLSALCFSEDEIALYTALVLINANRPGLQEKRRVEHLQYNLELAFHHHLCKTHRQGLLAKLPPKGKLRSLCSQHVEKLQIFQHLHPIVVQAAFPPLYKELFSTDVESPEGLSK
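Stably transfected Drosophila Schneider cells are the test system, with ROR gamma fused to Gal4 and luciferase under UAS control; luminescence is read after 20 hr of 700 uM copper sulfate induction at ambient temperature.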
VP16 counter: VP16 counterscreen qHTS for inhibitors of ROR gamma transcriptional activity; Drosophila S2 Gal4-VP16 UAS-luciferase, luminescence, 20 h; actives 3.5% (n = 310,000); Potency, µM (titrated, usually from 53.6 µM), for the others: at the highest dose activity, negative = inhibition, actives largely listed as inhibitors;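 also: Gal4-VP16 expression switched on by copper sulfate through the metallothionein promoter; potency is read from the fitted curve at half-maximal effect; % is scaled to controls: 0 for no effect and ±100 for the full control effect; nearly all actives have a fitted effect of over 50% in size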
Giardia kill: Small Molecules that selectively kill Giardia lamblia: qHTS; Giardia lamblia trophozoite viability; activity change, % at 7.66 µM, hits read low; actives 0.15% (n = 340,000); in the data active = activity change below about -80%; inconclusive = between about -30% and that limit;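 also: parasites exposed to compound for two days anaerobically before the ATP read; % is scaled to controls: 0 for no effect and ±100 for the full control effect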
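Luminescent ATP signal served as the viability read-out, measured 15-30 min after adding ATP detection reagent to trophozoites that had been incubated with compounds for 48 hrs at 37 deg C anaerobically at 100 cells/well.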
* = called active by the depositor; ? = inconclusive; . = no result given; ! = not active in a repeat; [ ] = dose if it differs, or a comment. Unless noted, calls follow the shape of the dose curve; as a rule, active = well fitted curve in the direction sought with a large enough effect; inconclusive = small, poorly fitted or top-dose-only effect, or another doubt; inactive = no such curve, though single readings can be large; an effect the other way counts as inactive or inconclusive.

SMILES | BCR signal inh | MCF10A rerep | SW480 rerep | RORg inh | VP16 counter | Giardia kill
COc1ccccc1-c1noc(CSc2nc(N)cc(=O)[nH]2)n1 | ? | -2.3% | -17.1% | -20.3% | 6.3% | 4.4
CC(C)CCn1c(-c2nonc2N)nc2ccccc21 | ? | 16.4µM* | ? | 10µM* | ? | 16.8
C=CCN(CC=C)S(=O)(=O)c1ccc(NC(=S)NC(=O)/C=C/c2ccc(C)cc2)cc1 | . | -0.5% | -1.0% | 10µM* | ? | -23.0
COc1ccccc1C(=O)Nc1ccc2c(c1)CN(Cc1cnc(C)s1)CC2 | ? | 13.5% | 0.7% | 0.9% | 3.3% | 7.2
Cn1ccnc1C1CCCCN1Cc1nc(Cc2cccc(C(F)(F)F)c2)no1 (configuration not stated) | -9.5% | ? | -97.6% | 7.08µM* | ? | 10.2
Cn1c(CNC(=O)c2ccc(Cl)cc2)nnc1SCC(=O)NC1=NCCS1 | 1.7% | 1.6% | -14.1% | 6.2% | -0.7% | 5.8
O=C(N/N=C/c1ccccn1)c1cc(-c2cccc3ccccc23)n[nH]1 | 21.0% | ? | 27.1% | -36.9% | 12.7% | -6.2
CN1CCC(Oc2ccccc2Sc2ccc(C(F)(F)F)cc2)CC1 | ? | 8.2µM* | ? | -12.6% | -27.6% | 14.9
CC(C)(C)c1ccc(C(=O)Nc2nnc(SCC(=O)NCC3CCCO3)s2)cc1 (configuration not stated) | 0.1% | 11.3% | 0.9% | ? | 7.08µM* | -92.6*
COc1cccc(CNC(=O)CN2C(=O)CCSc3ccc(S(=O)(=O)N4CCCC4)cc32)c1 | -1.7% | 3.9% | -30.9% | 8.9% | 3.8% | -16.4
Cc1cc(C(=O)CSc2nnnn2-c2ccccc2)c(C)n1-c1ccc2c(c1)OCO2 | 1.6% | ? | ? | -34.5% | 11.2µM* | -16.7
COc1cc(CNc2ccc(N3CCOCC3)cc2)cc(Br)c1OC | 0.5% | 13.0% | ? | 13.4% | ? | -7.9
C=C(C)C(O)CC/C(C)=C/Cc1c(O)ccc(C(=O)/C=C/c2ccc(O)cc2)c1O (configuration not stated) | ? | 20.6µM* | ? | . | . | -24.3
COc1ccc(C2=NOC(C(=O)NCc3ccc(F)cc3)C2)cc1OC (configuration not stated) | ? | 1.64µM* | 2.06µM* | 15.8% | 6.4% | 19.7
CCSc1nc(CC)c2c(c1C#N)CCCC2 | ? | -4.1% | 0.517µM* | -21.0% | -5.2% | -6.1
Cc1[nH]c(=O)[nH]c(=O)c1S(=O)(=O)N1CCN(c2ccccc2Cl)CC1 | -0.8% | . | . | . | . | .
Cc1onc(-c2c(Cl)cccc2Cl)c1C(=O)NC(=S)N1CCOCC1 | -13.1% | -7.4% | 10.5% | 0.159µM* | 0.708µM* | ?
O=C(Nn1cnnc1)c1ccc(Cl)cc1 | 4.9% | -0.8% | 6.1% | -14.7% | -4.2% | -8.6
O=c1cc(O)c2sc(Nc3ccc(F)cc3)nc2[nH]1 | 0.8% | 16.4µM* | ? | 43.1% | -9.3% | -10.0
COc1ccc(/C=C/C(=O)OCC(=O)NCc2ccco2)cc1OC | -3.3% | ? | -4.3% | 20.6% | -3.5% | -8.1
Cc1cccc(NC(=O)CSc2nc(C)c(CC(=O)c3ccc(Br)cc3)c(C)c2C#N)c1C | -2.1% | 1.03µM* | 4.3% | 1.7% | -1.0% | -25.5
O=C(N/N=C/c1cc([N+](=O)[O-])ccc1O)c1ccncc1 | -0.7% | 15.5% | ? | ? | 4.0% | -6.3
Nc1nonc1-c1nc2ccccc2n1CC(=O)Nc1ccccc1 | -1.5% | 9.8% | 11.6µM* | 0.0% | 1.2% | 25.6
Clc1ccc2c(N/N=C/c3cccnc3)ccnc2c1 | ? | ? | ? | ? | ? | 4.1
COc1cccc(CNC2CCCc3ccccc32)c1OC (configuration not stated) | -0.1% | -3.3% | 7.2% | -8.4% | 1.5% | 13.0
SMILES | BCR signal inh | MCF10A rerep | SW480 rerep | RORg inh | VP16 counter | Giardia kill
CO/N=C/c1c(-c2ccc(Cl)cc2)nc2cc(C)ccn12 | 0.9% | ? | ? | 8.91µM* | 5.7% | -17.8
CO[C@@H]1C=CO[C@]2(C)Oc3c(C)c(O)c4c(O)c(c(C=NN5CCN(C)CC5)c(O)c4c3C2=O)NC(=O)C(C)=CC=C[C@H](C)[C@H](O)[C@H](C)[C@H](O)[C@H](C)[C@H](OC(C)=O)[C@H]1C | . | . | . | -12.6%[16.9 µM] | -3.3%[17 µM] | .
Nc1nc2ncc(-c3ccsc3)c(N)n2n1 | -13.6% | 7.5% | 3.66µM* | 29.6% | 1.7% | -6.0
COc1cccc2c(=O)c(SC(F)(F)C(F)C(F)(F)F)c(C)[nH]c12 (configuration not stated) | 3.1% | ? | 16.4µM* | -4.3% | -6.7% | -3.3
Cc1occc1C(=O)N/N=C/c1c(O)ccc2ccccc12 | ? | ? | 0.517µM* | 3.98µM* | 17.8µM* | -6.7
COc1cccc(Oc2nc(C)nc3c2oc2ccccc23)c1 | -23.5% | . | . | . | . | .
Cc1ccc(SC/C(O)=C(\C#N)c2nc3ccccc3n2C)cc1 | -10.0% | 18.2% | 21.3% | 7.94µM* | 6.31µM* | 8.4
C=CCN(CC=C)S(=O)(=O)c1ccc(NC(=S)NC(=O)/C=C/c2cccc3ccccc23)cc1 | 13.1% | 4.0% | -0.1% | 2.24µM* | ? | 2.3
CCOc1ccc(OCC)c(NC(=O)CSc2nc3cccnc3n2C)c1 | -1.0% | 2.5% | -0.2% | ? | 2.1% | 4.6
CN(Cc1ccccc1)Cc1c(O)ccc2ccccc12 | 1.0% | 1.7% | 0.1% | -19.2% | -6.4% | 11.6
COc1ccccc1N(C)S(=O)(=O)c1ccc(Cl)c(C(=O)NC2=NCCS2)c1 | 5.0% | -2.9% | -0.8% | -20.8% | -2.9% | -8.5
COc1cc(/C=C/C(C)=NNc2ccccc2)ccc1O | . | 16.4µM* | ? | . | . | 8.9
COc1ccc(C2CC(=O)N3C(=C2C#N)SCC3(O)c2ccccc2)cc1 (configuration not stated) | -8.3% | 21.0% | -2.2% | ? | 6.4% | 8.8
COc1ccc2c(c1)c(CC(=O)Nc1nnc(C3CC3)s1)c(C)n2C(=O)c1ccc(Cl)cc1 | -1.9% | 10.3µM* | ? | 3.2% | -10.3% | 11.0
Cc1ccc2nc(N3CCN(C(=O)c4ccccc4F)CC3)c(C#N)cc2c1 | . | 11.6µM* | 26.5% | . | . | -2.4
C/C(=N\NC(=S)NC1CCCCC1)c1ccc(O)cc1 | ? | 5.5% | 0.0% | 4.47µM* | ? | -15.4
COc1cc(C)c(S(=O)(=O)n2nnc3ccccc32)cc1C | -3.2% | -1.1% | -1.3% | -8.2% | -6.3% | -5.6
S=c1[nH]nc(-c2ccccn2)n1/N=C/c1ccc(Br)s1 | 17.4% | 8.3% | -6.9% | 7.08µM* | 7.94µM* | -7.9
CCc1nnc(NC(=O)CSc2nnc3c(C)cc4c(C)ccc(C)c4n23)s1 | ? | 9.2µM* | ? | 35.2% | -2.2% | -12.6
COc1ccc(O)c(/C=N/NC(=O)CCC(=O)Nc2ccc(C)cc2)c1 | -1.6% | 7.0% | ? | 6.31µM* | -17.2% | -3.7

Assay outcomes deposited in PubChem by National Center for Advancing Translational Sciences (NCATS).
